From PubChem BioAssay (Tox21)
Inconclusive results are not listed. The source made the active and inactive calls. Unless noted, the call rests on the fitted dose curve; in most records, active means well fitted curve in the direction sought with a large enough effect in the repeat runs; inconclusive means weak or mixed curves; inactive means flat fitted curve, though single readings scatter.

Assays:
[1] = qHTS assay to test for compound auto fluorescence at 535 nm (green) in HEK293 cells (AID 720680)
[2] = qHTS assay to test for compound auto fluorescence at 460 nm (blue) in HEK293 cell free culture (AID 720681)
Summary of the method: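 Blue fluorescence (Ex 405/Em 460 nm, triamterene-equivalent) was read immediately after pin transfer of compound or DMSO into medium (DMEM, 10% FBS) without cells.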

[3] = qHTS assay to test for compound auto fluorescence at 535 nm (green) in HEK293 cell free culture (AID 720682)
Summary of the method: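 Using fluorescein as calibrant, autofluorescence was quantified at 485/535 nm in cell-free DMEM containing 10% FBS after pintool addition of compound or vehicle.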

[4] = qHTS assay to test for compound auto fluorescence at 590 nm (red) in HEK293 cell free culture (AID 720683)
Summary of the method: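 Red-channel autofluorescence of compounds in culture medium (DMEM, 10% FBS), no cells, measured at 540/590 nm. Rose Bengal sodium is the reference fluorophore for equivalence.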

[5] = qHTS assay to test for compound auto fluorescence at 590 nm (red) in HepG2 cell free culture (AID 720684)
Summary of the method: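 Plate contents were MEM with 10% FBS plus test compound or DMSO, no cells. Fluorescence was recorded with 540 nm excitation and 590 nm emission.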

[6] = qHTS assay to test for compound auto fluorescence at 460 nm (blue) in HepG2 cell free culture (AID 720685)
Summary of the method: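 Compound (23 nL) or DMSO pinned into cell-free MEM with 10% FBS; blue fluorescence read at 405/460 nm excitation/emission, expressed as auto-fluorescence equivalency to triamterene.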

[7] = qHTS assay to test for compound auto fluorescence at 535 nm (green) in HepG2 cell free culture (AID 720686)
[8] = qHTS assay to test for compound auto fluorescence at 460 nm (blue) in HepG2 cells (AID 720687)
Summary of the method: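 Blue-channel autofluorescence (Ex/Em 405/460 nm, triamterene-equivalent) was measured after 1 hr compound exposure at 37 C, 5% CO2. Cells were HepG2, plated overnight at 37 C in MEM plus 10% FBS.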

[9] = target: Glucocorticoid receptor (Homo sapiens) (UniProt P04150); assay: qHTS assay to identify small molecule agonists of the glucocorticoid receptor (GR) signaling pathway (AID 720691; active means well fitted activation curve with a large enough effect in the signal ratio in the repeat runs, not every such curve was filed as active; the % refers to the signal ratio)
Sequence of Glucocorticoid receptor (Homo sapiens) (P04150 whole entry, looked up): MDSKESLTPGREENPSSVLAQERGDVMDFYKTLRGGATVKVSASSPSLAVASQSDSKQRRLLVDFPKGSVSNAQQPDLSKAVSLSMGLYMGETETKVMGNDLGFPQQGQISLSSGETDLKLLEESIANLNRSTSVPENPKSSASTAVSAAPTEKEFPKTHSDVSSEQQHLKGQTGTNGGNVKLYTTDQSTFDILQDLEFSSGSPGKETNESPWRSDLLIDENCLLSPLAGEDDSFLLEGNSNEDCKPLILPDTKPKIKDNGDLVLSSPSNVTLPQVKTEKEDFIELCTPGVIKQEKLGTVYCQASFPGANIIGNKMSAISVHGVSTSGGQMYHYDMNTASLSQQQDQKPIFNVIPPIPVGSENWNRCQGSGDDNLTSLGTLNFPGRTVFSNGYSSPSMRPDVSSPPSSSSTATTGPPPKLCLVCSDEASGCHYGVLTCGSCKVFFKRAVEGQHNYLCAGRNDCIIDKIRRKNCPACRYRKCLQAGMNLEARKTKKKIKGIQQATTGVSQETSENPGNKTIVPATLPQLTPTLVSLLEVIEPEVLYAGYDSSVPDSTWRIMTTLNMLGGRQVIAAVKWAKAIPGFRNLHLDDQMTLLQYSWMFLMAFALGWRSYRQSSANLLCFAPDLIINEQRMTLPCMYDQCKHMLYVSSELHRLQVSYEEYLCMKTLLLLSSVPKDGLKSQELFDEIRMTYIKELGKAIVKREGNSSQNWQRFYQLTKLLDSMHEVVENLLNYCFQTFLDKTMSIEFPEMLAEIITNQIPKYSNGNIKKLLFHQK
Summary of the method: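 GR-bla HeLa cells carrying a GRE-driven beta-lactamase reporter, exposed to compounds for 18 h at 37 C. Reporter activation read as fluorescence after 2 h with LiveBLAzer B/G FRET substrate at room temperature.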

[10] = target: Glucocorticoid receptor (Homo sapiens) (UniProt P04150); assay: qHTS assay to identify small molecule antagonists of the glucocorticoid receptor (GR) signaling pathway (AID 720692; active means well fitted inhibition curve with a large enough effect in the signal ratio in the repeat runs, not every such curve was filed as active; the % refers to the signal ratio)
Summary of the method: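 GR-bla HeLa cells carrying a GRE-driven beta-lactamase reporter received compound after 4 h plating, then dexamethasone (5 nM final). After 18 h at 37C, the FRET substrate was loaded for 2 h at room temperature and fluorescence read.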

Measured: Potency

Cc1c(COC(=O)[C@@H]2[C@H](/C=C(\Cl)C(F)(F)F)C2(C)C)cccc1-c1ccccc1
inactive: [1] | [2] | [3] | [4] | [5] | [6] | [7] | [8]

Oc1cc(Cl)ccc1Cl
inactive: [1] | [2] | [3] | [4] | [5] | [6] | [7] | [8] | [9] | [10]

CCCCN(CC)c1c([N+](=O)[O-])cc(C(F)(F)F)cc1[N+](=O)[O-]
inactive: [1] | [2] | [3] | [4] | [5] | [6] | [7] | [8] | [9] | [10]

c1ccc(-c2cccc(-c3ccccc3)c2)cc1
inactive: [1] | [2] | [3] | [4] | [5] | [6] | [7] | [8]

NCc1cccnc1
inactive: [1] | [2] | [3] | [4] | [5] | [6] | [7] | [8]

Nc1ccncc1
inactive: [1] | [2] | [3] | [4] | [5] | [6] | [7] | [8]

Oc1cc(Cl)c(Cl)cc1Cl
inactive: [1] | [2] | [3] | [4] | [5] | [6] | [7] | [8]

CNC(=O)Oc1cccc2c1OC(C)(C)O2
inactive: [1] | [2] | [3] | [4] | [5] | [6] | [7] | [8] | [9]

O=C(NC(=O)c1c(F)cccc1F)Nc1ccc(Cl)cc1
inactive: [1] | [2] | [3] | [4] | [5] | [6] | [7] | [8]

CCCCCc1cc(O)cc(O)c1
inactive: [1] | [2] | [3] | [4] | [5] | [6] | [7] | [8]

c1ccc(N=Nc2ccccc2)cc1
inactive: [1] | [2] | [3] | [4] | [5] | [6] | [7] | [8] | [9] | [10]

C=C(C)C(=O)OCC1CO1 (centres undefined)
inactive: [1] | [2] | [3] | [4] | [5] | [6] | [7] | [8] | [9] | [10]

CC(O)CCO (centres undefined)
inactive: [1] | [2] | [3] | [4] | [5] | [6] | [8]

N#CC(Br)Br
inactive: [1] | [2] | [3] | [4] | [5] | [6] | [7] | [8] | [9] | [10]

NC(=S)Nc1ccccc1
inactive: [1] | [2] | [3] | [4] | [5] | [6] | [7] | [8] | [9] | [10]

Cc1cc(Cl)ccc1OCCCC(=O)O
inactive: [1] | [2] | [3] | [4] | [5] | [6] | [7] | [8] | [9] | [10]

CCCCOCCOP(=O)(OCCOCCCC)OCCOCCCC
inactive: [1] | [2] | [3] | [4] | [5] | [6] | [7] | [8] | [9] | [10]

COC(=O)c1sccc1S(=O)(=O)NC(=O)Nc1nc(C)nc(OC)n1
inactive: [1] | [2] | [3] | [4] | [5] | [6] | [7] | [8] | [9] | [10]

Brc1ccc(Oc2cc(Br)c(Br)cc2Br)c(Br)c1
inactive: [1] | [2] | [3] | [4] | [5] | [6] | [8]

CCC(C)c1cc([N+](=O)[O-])cc([N+](=O)[O-])c1O (centres undefined)
inactive: [1] | [2] | [3] | [4] | [5] | [6] | [7] | [8] | [9] | [10]

NNC(N)=S
inactive: [1] | [2] | [3] | [4] | [5] | [6] | [7] | [8] | [9] | [10]

Cc1ccc(N)c(N)c1
inactive: [1] | [2] | [3] | [4] | [5] | [6] | [7] | [8] | [9] | [10]

CCCCCCCCCCCOC(=O)c1ccccc1C(=O)OCCCCCCCCCCC
inactive: [1] | [2] | [3] | [4] | [5] | [6] | [7] | [8] | [9] | [10]

CCC(C)(C)c1ccc(O)cc1
inactive: [1] | [2] | [3] | [4] | [5] | [6] | [7] | [8] | [9] | [10]

C[C@]12CCC(=O)C(O)=C1CC[C@@H]1[C@@H]2CC[C@]2(C)C(=O)CC[C@@H]12
inactive: [1] | [2] | [3] | [4] | [5] | [6] | [7] | [8] | [9] | [10]

CCOc1cc(Oc2ccc(C(F)(F)F)cc2Cl)ccc1[N+](=O)[O-]
inactive: [1] | [2] | [3] | [4] | [5] | [6] | [7] | [8] | [9] | [10]

N[C@@H](Cc1ccc(N(CCCl)CCCl)cc1)C(=O)O
inactive: [1] | [2] | [3] | [4] | [5] | [6] | [7] | [8] | [9] | [10]
